Results from ChEMBL document CHEMBL3988442, “University of Dundee, Small-Polar-MMV Screening Library” (2021).

Columns and labels:
[1] = biological target: T1, Aspartate--tRNA(Asp/Asn) ligase (Mycobacterium tuberculosis (strain ATCC 25618 / H37Rv)) (UniProt P9WFW3); assay: Assay for Asp RNA synthetase-1 from Mycobacterium tuberculosis; type: functional; design: scale not given: direction of the effect not stated beside the values; details: 30 µM; also: in the data most compounds retested in dose-response had high values
T1 sequence (whole entry): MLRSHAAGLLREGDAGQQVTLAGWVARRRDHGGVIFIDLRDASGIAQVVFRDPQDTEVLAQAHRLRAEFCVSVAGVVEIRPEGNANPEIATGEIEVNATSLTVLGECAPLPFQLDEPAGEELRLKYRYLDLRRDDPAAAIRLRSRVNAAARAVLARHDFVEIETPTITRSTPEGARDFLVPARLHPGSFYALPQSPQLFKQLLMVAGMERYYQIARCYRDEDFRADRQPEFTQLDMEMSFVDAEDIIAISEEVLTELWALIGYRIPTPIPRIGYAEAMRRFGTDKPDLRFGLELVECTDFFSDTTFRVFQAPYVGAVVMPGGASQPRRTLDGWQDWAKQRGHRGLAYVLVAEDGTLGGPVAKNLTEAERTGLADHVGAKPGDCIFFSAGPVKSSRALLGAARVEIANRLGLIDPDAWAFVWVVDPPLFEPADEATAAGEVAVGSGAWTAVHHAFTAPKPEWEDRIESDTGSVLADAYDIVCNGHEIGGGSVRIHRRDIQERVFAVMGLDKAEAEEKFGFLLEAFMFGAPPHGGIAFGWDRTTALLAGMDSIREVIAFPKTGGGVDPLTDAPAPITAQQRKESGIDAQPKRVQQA

[2] = biological target: Shiga toxin 2 (Escherichia coli O157:H7) (UniProt P09385+P09386); assay: E. coli 0.157:H7 Shiga Toxin SOP - stx2 screening assay; type: functional; design: scale not given: direction of the effect not stated beside the values; details: 30 µM

Cc1ccc(NC(=O)C2CSCN2C(=O)c2cnn(C)c2)c(C)c1 (stereo not given)
Percent Effect [1]: 0.456%
Percent Effect [2]: -0.207%

CN(Cc1nc2c(cnn2C)c(=O)[nH]1)Cc1ccc(F)cc1F
Percent Effect [1]: -2.26%
Percent Effect [2]: -10.7%

Cc1nn(C)c(Cl)c1CNCc1cccnc1N1CCN(C)CC1
Percent Effect [1]: -1.56%
Percent Effect [2]: -1.67%

O=C1COC2(COCCN(Cc3cccnc3)C2)CN1c1ccoc1 (stereo not given)
Percent Effect [1]: 9.69%
Percent Effect [2]: -7.3%

Cn1cc(CN2CCc3c(nc(-c4ccccn4)[nH]c3=O)C2)cn1
Percent Effect [1]: -3.63%
Percent Effect [2]: -0.78%

COCCN1C[C@H]2[C@@H](C1)N(Cc1ccc(C)o1)CC[C@H]2OC
Percent Effect [1]: -3.26%
Percent Effect [2]: -28.9%

CC(Cc1ccco1)NC(=O)Nc1cnn(CC(N)=O)c1 (stereo not given)
Percent Effect [1]: 2.29%
Percent Effect [2]: -8.5%

COc1cccc(CN2CCCC3(CCN(C(=O)[C@H]4CCCO4)C3)C2)c1 (stereo not given in full)
Percent Effect [1]: 2.84%
Percent Effect [2]: 5.38%

COCC1c2c(cnn2CC2CC2)CCN1Cc1ccc(OC)cc1 (stereo not given)
Percent Effect [1]: 0.786%
Percent Effect [2]: 4.64%

CCc1nnc2n1CCN(C(=O)c1ccc3nc(C)c(C)nc3c1)C2
Percent Effect [1]: -2.42%
Percent Effect [2]: 7.1%

COc1cccc(OCCNC(=O)CN2CCN(C)CC2C)c1 (stereo not given)
Percent Effect [1]: -3.03%
Percent Effect [2]: -14.9%

COCC1CCN(C(=O)c2cccc(S(=O)(=O)NCC3(C)COC3)c2)C1 (stereo not given)
Percent Effect [1]: 5.94%
Percent Effect [2]: 10.4%

CC(C(=O)NCCOc1cccc(Cl)c1)n1cncn1 (stereo not given)
Percent Effect [1]: 4.65%
Percent Effect [2]: -10.9%

N#Cc1ccc(F)c(CN2CCCC2Cn2cccn2)c1 (stereo not given)
Percent Effect [1]: 0.262%
Percent Effect [2]: 1.36%

CCCn1nc(C2CCNCC2)n(Cc2ccccc2)c1=O
Percent Effect [1]: -5.32%
Percent Effect [2]: -6.93%

Cn1cc(C(=O)NCc2cn3c(n2)CN(CC2CCOCC2)CC3)cn1
Percent Effect [1]: -2.89%
Percent Effect [2]: -14.5%

CCOc1ncccc1NC(=O)N1CCc2ccccc2C1
Percent Effect [1]: 19.1%
Percent Effect [2]: 3.47%

Cc1ccc(CC(=O)N2CCOC(c3nc(C(C)(C)C)n[nH]3)C2)cn1 (stereo not given)
Percent Effect [1]: -0.39%
Percent Effect [2]: -0.658%

Cc1ccsc1[C@@H]1CCN(C(=O)CCC(=O)N2CCCCCC2)C[C@H]1O
Percent Effect [1]: -0.418%
Percent Effect [2]: -23.3%

O=C(C1CC1)N1CCC(c2nc(O)c3c(n2)CCN(C2CCCC2)C3)C1 (stereo not given)
Percent Effect [1]: -2.25%
Percent Effect [2]: -11.5%

c1csc(-c2nc(CN3CCOC(Cn4cncn4)C3)cs2)c1 (stereo not given)
Percent Effect [1]: -6.66%
Percent Effect [2]: 31.4%

CC(C)Cc1cc(NC(=O)c2ccc(=O)[nH]n2)n(C)n1
Percent Effect [1]: -2.97%
Percent Effect [2]: -34.7%

COc1ccnc(N2CCN(C(=O)CN3CCCC3=O)CC2)n1
Percent Effect [1]: -1.88%
Percent Effect [2]: 13.5%

Cc1ccccc1-c1cc(C(=O)NCCN2CCCS2(=O)=O)[nH]n1
Percent Effect [1]: -2.39%
Percent Effect [2]: -11.4%

O=C(NC1CC1)[C@H]1CC[C@@H]2[C@@H](CCN2c2ncc(F)cn2)O1
Percent Effect [1]: -4.13%
Percent Effect [2]: -23%

Cc1cnn(C2CCCN(C(=O)c3sccc3-n3cnnn3)C2)c1 (stereo not given)
Percent Effect [1]: -2.01%
Percent Effect [2]: -40.9%

COc1ccc(C2=CCN(C(=O)CN(C)Cc3ccoc3)CC2)cc1
Percent Effect [1]: -8.11%
Percent Effect [2]: -67.5%

COc1cc(N2C[C@@H]3COC[C@]3(COc3cccnc3)C2)ncn1
Percent Effect [1]: -3.68%
Percent Effect [2]: -5.75%

CNC(=O)C1(c2cnccn2)CCCN1C(=O)c1ccn(C)n1 (stereo not given)
Percent Effect [1]: -7.79%
Percent Effect [2]: -1.47%

CN(C)[C@@H]1CN(Cc2ccoc2)C[C@@H]2CCCO[C@@H]21
Percent Effect [1]: -2.7%
Percent Effect [2]: 2.87%

Cc1ccc(-c2nc(CN3CCN(S(=O)(=O)N(C)C)CC3)cs2)o1
Percent Effect [1]: 2.34%
Percent Effect [2]: -12.2%

CCCNCc1cn(C)nc1-c1cccnc1
Percent Effect [1]: -0.663%
Percent Effect [2]: -14.7%

O=C(NC1CCS(=O)(=O)C1)c1sccc1-c1ccc(F)cc1 (stereo not given)
Percent Effect [1]: -5.43%
Percent Effect [2]: 3.12%

N#Cc1cccc(N2CC3(CCN(C(=O)c4cccnc4)C3)CC2=O)c1 (stereo not given)
Percent Effect [1]: 2.09%
Percent Effect [2]: -13.7%

CS(=O)(=O)Cc1cccc(C(=O)N2CCCC(n3cccn3)C2)c1 (stereo not given)
Percent Effect [1]: -2.52%
Percent Effect [2]: -47.9%

Cc1ccc(NC(=O)N(C)Cc2cnn(C)c2)cc1OCC(F)F
Percent Effect [1]: 5.84%
Percent Effect [2]: -4.22%

Cc1ccc(CN2C[C@@H]3COC[C@H](NS(C)(=O)=O)[C@@H]3C2)o1
Percent Effect [1]: 3.2%
Percent Effect [2]: -0.0539%

c1ccc(OC2CCCC2)c(CNC2CCc3ncnn3C2)c1 (stereo not given)
Percent Effect [1]: -1.83%
Percent Effect [2]: 9.47%

CNC(=O)C1Cn2ccnc2C2(CCN(Cc3cccc(C)n3)CC2)O1 (stereo not given)
Percent Effect [1]: 1.82%
Percent Effect [2]: 0.0939%

CCc1n[nH]c(C2CN(C(=O)c3cnc(C)s3)CCO2)n1 (stereo not given)
Percent Effect [1]: -6%
Percent Effect [2]: -8.48%

CCOCC1CN(Cc2ccoc2)Cc2ncn(CC3CC3)c21 (stereo not given)
Percent Effect [1]: 0.605%
Percent Effect [2]: -8.58%

CCc1ccc(CN(CCCn2ccnc2)Cc2ccc(C)s2)o1
Percent Effect [1]: 2.1%
Percent Effect [2]: -1.1%

CN(CC1CCCCC1)C(=O)c1ccc(-n2ncc(C#N)c2N)cc1
Percent Effect [1]: -2.55%
Percent Effect [2]: -24.4%

Cn1cccc1C(=O)N1CC[C@H]2C[C@@H](c3ccncn3)O[C@@H]2C1
Percent Effect [1]: -6.89%
Percent Effect [2]: 7.29%

CC(C)N1Cc2c(C(=O)N3CCOCC3)nn(C)c2C1
Percent Effect [1]: 0.382%
Percent Effect [2]: 5.36%
